Measurements published in PubChem BioAssay AID463173 (ICCB-Longwood Screening Facility, Harvard Medical School, 2010).
The campaign covered roughly 52,000 compounds. About 4,300 (8.3%) were called active. This excerpt belongs to a sample that is enriched for actives. Unmarked numbers belong to inactive results. Cut-off read from the data, not from the text of the source: active = survival mostly below about 52% (no sharp cut-off); inactive = mostly above about 56%.

What follows are compounds tested on DeltatarO mutant (assay: growth inhibition of S. aureus wild type versus tarO mutant, primary screen, teichoic acid synthesis inhibitors, RN4220, OD600 (AID 463173)). Conditions: OD600, 18 h, stronger effect = lower value, screened at 18.75 µg/mL (by protocol).
Work on `CSc1ccc(CCNC(=O)c2csc3c2CCCCC3)cc1` yielded a survival of 63%. In the case of `Cc1cc(Cl)ccc1OCC(=O)N1CCC(c2nc3ccccc3o2)CC1`, the survival is reported as 54%. In the case of `CC(C)OCCCNC(=O)C(=O)Nc1c2c(nn1-c1ccccc1)CS(=O)(=O)C2`, the survival is reported as -5% (active). `O=C(COc1ccccc1Cl)Nc1ccc2oc(-c3ccccc3F)nc2c1` was tested, and the survival was 67% (active). Work on `Cc1ccc(-c2noc(-c3ccc(NCC4CCCO4)c([N+](=O)[O-])c3)n2)cc1` (centres undefined) yielded a survival of 74%. For `CCOc1nc(Nc2ccc(OC)cc2)nc(N2CCOCC2)n1`, the survival was 70% (active). With `Cc1ccc(C(=O)c2oc3ccccc3c2NC(=O)Cc2coc3c(C)c(C)ccc23)cc1` the survival was 54%. `CCOC(=O)c1c(NC(=O)COc2ccc(F)cc2)sc2c1CCC(C)C2` (centres undefined) was tested, and the survival was 70%. With `CCOC(=O)c1ccc(NC(=O)CSc2nccn2Cc2ccc(OC)cc2)cc1` the survival was 79%. `CN(C(=O)CSc1nc2ccc(NC(=O)c3cccc(F)c3)cc2s1)c1ccccc1` showed a survival of 69%. `COc1ccc(Cl)cc1S(=O)(=O)Nc1cccc(-c2ccc(N3CCOCC3)nn2)c1` gave a survival of 97%. In the case of `COC(=O)c1ccc(N2C(=O)c3ccc(N)cc3C2=O)cc1`, the survival is reported as 73%. `Cc1cccc(NC(=O)c2cc3c(=O)n(Cc4cccnc4)ccc3nc2C)c1` was tested, and the survival was 0% (active). `COc1ccc(NC(=O)C2=C(C)Nc3ncnn3C2c2cccn2C)cc1` (centres undefined) was tested, and the survival was 89%. For `CC(C)c1ccc(OCC(=O)N(Cc2cccs2)C2CCS(=O)(=O)C2)cc1` (centres undefined), the survival was 51% (active). With `Cc1ccc(NCc2cccn2-c2nnc(N3CCC(C(=O)NCCc4ccccc4)CC3)s2)cc1` the survival was 68%. Compound `CCN(c1cccc(C)c1)S(=O)(=O)c1cc2c(cc1C)n(C)c(=O)c(=O)n2C` has a survival of 85%. For `Cc1cc(-n2c(C)nc3ccccc3c2=O)ccc1NC(=O)c1cccc([N+](=O)[O-])c1C`, the survival was 0% (active). `COc1ccc2c(c1)Cc1sc(NC(=O)c3cccc(F)c3)nc1-2` showed a survival of 67%. `CC(C)OCCCn1c(SCc2ccccc2C#N)nc2c(sc3ccccc32)c1=O` was tested, and the survival was 87%. In the case of `CCc1cccc(NC(=O)Cn2c(=O)n(CCC(=O)NCC3CCCO3)c(=O)c3cc(OC)c(OC)cc32)c1` (centres undefined), the survival is reported as 62%. Compound `COc1ccccc1CNC(=O)CSc1ncc2c(n1)-c1cc(Cl)ccc1N(Cc1ccccc1)S2(=O)=O` has a survival of 80%. `CC(C)CCNC(=O)C1CCN(C(=O)N2CCOc3ccc(Cl)cc32)CC1` gave a survival of 52%. With `CCN1CCN(C(=O)c2cnn(-c3ccc(F)cc3)c2-n2cccc2)CC1` the survival was 135%. `CCc1cc2c(cc3c(=O)n(CC(=O)N4CCCCC4)nc(CC)n32)s1` showed a survival of 77%. Compound `CCOc1ccc(CNC(=O)c2cnc3sc(N4CCOCC4)nn3c2=O)cc1` has a survival of 81%. `Cc1cc(C)c2c(CC(=O)Nc3ccccc3C(F)(F)F)coc2c1` was tested, and the survival was 72%. Work on `COc1ccccc1-c1cc(C(=O)NCc2ccccc2)c2c(-c3ccc(C)cc3)[nH]nc2n1` yielded a survival of 80%. For `Cc1ccc(C2=Nc3ccccc3N(CC(=O)NCc3ccccc3Cl)C(=O)C2)cc1C`, the survival was 82%. `COc1ccc(CCNC(=O)CCn2c(=O)c3cccn3c3cccnc32)cc1OC` was tested, and the survival was 82%. In the case of `Cc1ccc(-n2c(=O)cc(N3CCN(c4ccccc4Cl)CC3)[nH]c2=O)cc1`, the survival is reported as 25% (active). `COc1ccc(-c2nc3cc(C)ccn3c2NC(=O)c2cccc(F)c2)cc1` was tested, and the survival was 53% (active). `CCOc1ccccc1NC(=O)NC1(C(=O)NCc2ccco2)CCCCC1` showed a survival of 84%. In the case of `CC1Cc2ccccc2N1C(=O)CSc1nnc(-c2cccc(Cl)c2)o1` (centres undefined), the survival is reported as 34% (active). In the case of `CC(=O)c1cccc(Nc2nc(-c3cccc(C)c3)nc3ccccc23)c1`, the survival is reported as 4% (active). `COc1ccc(-c2cn3c(n2)sc2cc(C(=O)NC4CCCCCC4)ccc23)cc1` was tested, and the survival was 73%. Compound `COc1ccc(C2C(=O)N(C3CCCCCC3)CC(=O)N2Cc2ccc(C)cc2)cc1` (centres undefined) has a survival of 60%. With `CC(C)N(C(=O)CSc1nnc(Cn2nnc3ccccc32)n1C)C(C)C` the survival was 81%. For `Cc1c(Cl)cccc1NC(=O)Nc1nnc(N2CCCCCC2)s1`, the survival was 84%. With `CCCCNC(=O)C1CCN(Cc2cccc(OC)c2O)CC1` the survival was 78%. With `Cc1ccc(C)c(NC(=O)CSc2nc3c([nH]c4ccccc43)c(=O)n2-c2ccc(F)cc2)c1` the survival was 32% (active). `CCOCCCN(Cc1ccco1)S(=O)(=O)c1cc2c(cc1C)NC(=O)CO2` showed a survival of 64%. `COCC[N+]1(C)CCCCC1` was tested, and the survival was 84%. `Cc1nn(C(C)(C)C)c(OC(=O)c2c(F)cccc2F)c1Sc1ccccc1` gave a survival of 127%. Compound `COC(=O)c1ccccc1NC(=O)CSc1nc2sc3c(c2c(=O)[nH]1)CCCC3` has a survival of 61%. Compound `O=C(Nc1ccc(Cl)cc1)c1cc(S(=O)(=O)NC2CCCCCC2)ccc1F` has a survival of 90%. Compound `N#Cc1c(NC(=O)C2CC(=O)NN2Cc2ccccc2)sc2c1CCCC2` (centres undefined) has a survival of 82%. With `Cc1nn(C)c2c1c(C(F)(F)F)cc(=O)n2CC(=O)NCc1ccc(OC(C)C)cc1` the survival was 90%. For `CCCCNCc1cccn1-c1sc2c(c1C#N)CCCC2`, the survival was 109%. In the case of `CC(=O)Nc1nonc1-c1nnc(SCC(=O)Nc2ccc(F)cc2F)n1-c1ccccc1`, the survival is reported as 13% (active). `CCOC(=O)c1[nH]c2ccccc2c1NC(=O)c1ccccc1OCC` gave a survival of 68%. Compound `Cc1cccc(N2CCN(c3ccc(NC(=O)c4ccccc4)cc3C(=O)O)CC2C)c1` (centres undefined) has a survival of 81%. With `Cc1cc(N2CCN(C)CC2)nc2ccc(NC(=O)c3ccc(C(C)(C)C)cc3)cc12` the survival was -3% (active). `COc1ccccc1-c1nnc(C2CCN(S(=O)(=O)c3ccccc3)CC2)o1` gave a survival of 84%. For `Cc1ccc(CNC(=O)c2ccc3c(c2)N(Cc2ccccc2Cl)C(=O)CS3)cc1`, the survival was 50%. `COc1cccc(CNC(=O)c2cc(=O)[nH]c3ccc(S(=O)(=O)N4CCCC4)cc23)c1` was tested, and the survival was 60%. Work on `Cc1nc2c(cnn2-c2ccccc2)c(=O)n1-c1ccccc1` yielded a survival of 73%. In the case of `COC(=O)c1c(NC(=O)c2cc(=O)c3ccc(C)c(C)c3o2)sc2c1CCCC2`, the survival is reported as 84%. Compound `CCC(C(=O)NCCc1ccc(SC)cc1)n1nc(C)c2c(C)n(-c3ccc(C)cc3)nc2c1=O` (centres undefined) has a survival of 80%. `CCc1cccc(NC(=O)CCS(=O)(=O)c2cc(Br)cc3c2N(C(C)=O)CC3)c1` showed a survival of 144%. `O=C1CCC(=O)N1CC(=O)N1CCCc2ccccc21` gave a survival of 85%. With `Fc1ccc(C(Nc2ccccc2Cl)c2nnc(-c3ccccc3Cl)o2)cc1` (centres undefined) the survival was 83%. Compound `COc1ccc(CN(C(=O)Cc2coc3ccc(C)cc23)C2CCS(=O)(=O)C2)cc1` (centres undefined) has a survival of 67%. Compound `O=S(=O)(c1ccc(-c2csc(=Nc3ccc(F)cc3)n2CCCCCCO)cc1)N1CCCC1` has a survival of 56%. Compound `CCOc1ccc(CCNC(=O)Cn2ccc3cc(S(=O)(=O)N4CCCCCC4)ccc32)cc1` has a survival of 126%. Compound `O=C(NCc1ccc(Cl)cc1)C(=O)NCC(c1cccnc1)N1CCN(c2ccccc2)CC1` (centres undefined) has a survival of 47%. `COc1cccc(CN(C(=O)c2ccc(C(C)(C)C)cc2)C2CCS(=O)(=O)C2)c1` (centres undefined) showed a survival of 70%. Work on `CCCOc1cccc(C(=O)Nc2cc(-c3ccccc3)no2)c1` yielded a survival of 65%. `Cc1c(N)c(C)c(N)c(C)c1N` was tested, and the survival was 96%. Compound `Cc1c(C(=O)Nc2ccc(Br)cc2F)oc2ccc(S(=O)(=O)N3CCC4(CC3)OCCO4)cc12` has a survival of 81%. Work on `COc1ccccc1CN1C(=O)C(=O)c2cccc(C)c21` yielded a survival of 103%. In the case of `O=C(NCCc1ccccc1)C1COc2ccccc2C1` (centres undefined), the survival is reported as 37% (active). Compound `CC1=NN(c2ccc(N)cc2)C(=O)C1` has a survival of 107%. `CCN(C(=O)CSc1nnc(Cn2nnc3ccccc32)o1)c1nc(-c2ccccc2)cs1` showed a survival of 80%. `COc1ccc(C)cc1S(=O)(=O)NCC(c1ccc(N(C)C)cc1)N1CCc2ccccc21` (centres undefined) was tested, and the survival was 55%. In the case of `CCCc1cc(C(=O)Nc2c(C)nn(Cc3ccc(Cl)c(Cl)c3)c2C)no1`, the survival is reported as 56%. In the case of `Cc1cccc(C(C)C)c1NC(=O)c1ccc2c(c1)CCN2S(C)(=O)=O`, the survival is reported as 74%. For `Cc1cccc(CSc2ncccc2C(=O)O)c1`, the survival was 47% (active). In the case of `Cc1cccc(NC(=O)CN(c2ccc(C(C)C)cc2)S(=O)(=O)c2c(C)nn(C)c2C)c1C`, the survival is reported as 42% (active). For `COc1ccc(-c2[nH]c(-c3ccc(O)cc3)nc2-c2ccccc2)cc1`, the survival was 3% (active). For `COc1ccc(-c2cn3nc(SCC(=O)Nc4ccc(C)c(Cl)c4)ccc3n2)cc1`, the survival was 94%. In the case of `Cc1ccc(N2CC(NC(=O)c3ccccc3C(F)(F)F)CC2=O)cc1C` (centres undefined), the survival is reported as 55%. For `CCC(=O)N1CCc2cc(S(=O)(=O)NC(Cc3ccccc3)C(=O)O)ccc21` (centres undefined), the survival was 25% (active). Work on `Cc1ccc(Cn2c(CCNC(=O)C(C)C)nc3ccccc32)cc1` yielded a survival of 78%. For `Cc1cc(C)cc(-n2c(C)cc(C(=O)C(=O)Nc3ccccc3F)c2C)c1`, the survival was 99%. `COc1ccc(C)cc1NC(=O)N(Cc1ccc(C)o1)C1CCN(C(C)=O)CC1` was tested, and the survival was 8% (active). Compound `Cc1ccc(CNc2ccc(-c3nc(-c4ccco4)no3)cc2[N+](=O)[O-])cc1` has a survival of 53%. For `COc1cccc(C2CC(=O)Nc3c2c(=O)n(C)c2ncnn32)c1OC` (centres undefined), the survival was 166%. In the case of `O=c1[nH]c2ccc(NCc3ccccc3F)cc2[nH]1`, the survival is reported as 94%. Work on `Cc1cccc(N(C)C(=O)C(Cc2ccccc2)NS(=O)(=O)c2cccc3nsnc23)c1` (centres undefined) yielded a survival of 74%. Compound `CCc1ccc(NC(=O)CCCn2nc(C)c3c(C)n(-c4ccccc4)nc3c2=O)cc1` has a survival of 81%. Compound `COc1ccc(C2=NC(c3ccncc3)=Nc3ccc(Br)cc3N2)cc1` has a survival of 82%. In the case of `COCCn1c(C)cc(O)c(C(c2ccccc2)N2CCN(C)CC2)c1=O` (centres undefined), the survival is reported as 95%. Work on `COc1ccc(NC(=O)C2CCN(c3ccc(Sc4ccc(C)cc4)nn3)CC2)cc1` yielded a survival of 74%.
